# Most compounds without a hit are left out; they make up all but 2.4% or so of the library.
# M1 ag = human M1 muscarinic receptor agonists, primary screen, Fluo-8 calcium fluorescence, CHO-K1 cells, HTS; activation, % at 3 µM; CHO-K1 hM1, agonist mode; 0% DMSO, 100% acetylcholine EC100; 360,000 compounds, 0.33% hits;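 active = activation above the run's mean compound activation plus 3 SD, cut at about 16% in these data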;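 note: peak over basal fluorescence ratio within a 140 s kinetic read after compound addition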
# Target sequence (P11229 whole entry, looked up): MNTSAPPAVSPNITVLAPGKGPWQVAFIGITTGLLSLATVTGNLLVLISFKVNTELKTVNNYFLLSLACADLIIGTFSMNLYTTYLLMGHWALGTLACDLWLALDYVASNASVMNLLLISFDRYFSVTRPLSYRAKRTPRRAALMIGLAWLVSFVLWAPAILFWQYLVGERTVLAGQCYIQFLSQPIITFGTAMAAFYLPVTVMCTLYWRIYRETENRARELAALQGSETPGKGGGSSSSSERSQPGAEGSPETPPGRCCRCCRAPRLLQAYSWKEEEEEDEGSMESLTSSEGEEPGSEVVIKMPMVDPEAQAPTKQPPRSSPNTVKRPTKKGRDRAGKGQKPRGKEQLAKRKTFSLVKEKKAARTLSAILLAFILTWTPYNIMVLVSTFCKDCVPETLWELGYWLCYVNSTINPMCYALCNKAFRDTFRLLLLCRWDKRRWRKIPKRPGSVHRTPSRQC
# CHO-K1 Ca antag = counter-screen for M1 antagonists: effect in parental CHO-K1 cells. ATP-induced calcium, Fluo-8 fluorescence. inhibition, % at 3 µM. 360,000 compounds, 0.6% hits;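 active = inhibition above a per-plate cutoff, the plate's mean sample inhibition plus 3 SD, cut at about 24% in these data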;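 note: 0% = DMSO plus EC80 ATP and 100% = DMSO alone without ATP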
# CHO-K1 Ca ag = counter-screen for M1 agonists: effect in parental CHO-K1 cells; Fluo-8 calcium fluorescence; scaled to maximal ATP response, vehicle zero; activation, % at 3 µM; 360,000 compounds, 0.48% hits; in the data active = activation above about 15%;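 note: untransfected CHO-K1 host cells lacking M1 receptor as counterscreen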
# M1 PAM = human M1 muscarinic receptor positive allosteric modulators, primary screen, CHO-K1 cells, Fluo-8 calcium fluorescence, 1536-well; Muscarinic acetylcholine receptor M1 (Homo sapiens), P11229; CHO-K1 hM1, ACh EC20; 0% = ACh EC20, 100% = maximal ACh; activation, % at 3 µM; 360,000 compounds, 0.088% hits; in the data active = activation above about 19%, passing the limit was not always enough
# CHO-K1 Ca PAM = nonselective calcium activators in parental CHO-K1 cells, primary screen, counter-screen for M1 PAM project, cell-based, Fluo-8 calcium fluorescence, full deck, 1536-well; ATP EC20; 0% at ATP EC20, 100% at ATP max; activation, % at 3 µM; 360,000 compounds, 0.02% hits; AID 602247, 2012;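 active = activation above the run cutoff, the mean activation of all test compounds plus 3 SD, cut at about 40% in these data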;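 note: peak over basal fluorescence ratio in a 140 s read after ATP addition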
# CHRM1 antagonist = human M1 muscarinic receptor antagonists, primary screen, CHO-K1 cells, Fluo-8 calcium fluorescence, 1536-well; AID 588852, 2011; CHO-K1 hM1, ACh EC80 antagonist; 360,000 compounds, 1.3% hits; Muscarinic acetylcholine receptor M1 (Homo sapiens), P11229; inhibition, % at 3 µM;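 active = percent inhibition above its own plate's cutoff, namely the mean of that plate's compound wells plus 3 SD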;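 note: peak over basal fluorescence ratio during 140 s after agonist addition; 0% = ACh EC80 plus DMSO and 100% = DMSO alone without agonist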
# Starred values were filed as active, the others as inactive; ! = not active in a repeat.
SMILES,M1 ag,CHO-K1 Ca antag,CHO-K1 Ca ag,M1 PAM,CHO-K1 Ca PAM,CHRM1 antagonist
COc1ccc(NC(=O)c2cc(C3CCCCN3S(C)(=O)=O)on2)c(C)c1 (stereo unspecified),3,28*,1,13,-17,-14
Cc1cccc(NC(=S)NCc2ccco2)n1,5,2,17*,11,11,-8
CCOC(=O)N1CCC(N2Cc3cccc(C(=O)NC(C)c4ccc5c(c4)OCCO5)c3C2=O)CC1 (stereo unspecified),-11,42*,-1,0,-7,-13
COc1ccc(NC(=O)CSc2nnc(-c3ccncc3)n2C)cc1,-6,-2,0,0,0,-2
Cc1ccc(S(=O)(=O)NCC(=O)N(CC2CCCO2)C(C(=O)NCC2CCCO2)C(C)C)cc1 (stereo unspecified),-8,-9,0,10,8,-10
CCN(C[C@H]1N[C@@](Cc2ccccc2)(C(=O)OC)[C@H]2C(=O)N(Cc3ccccc3)C(=O)[C@@H]12)C(=O)Nc1ccc(C(F)(F)F)cc1,4,31*,7,-13,-15,22
COc1ccc(OC)c(-c2nnc3n2N=C(c2ccc(OC(F)F)c(OCC4CC4)c2)CS3)c1,-10,-14,0,-30,2,40*
Cc1cc(C)n(-c2nc3c(c(=O)[nH]c(=O)n3C)n2Cc2ccccc2)n1,-3,25*,0,1,-5,-3
Cc1c(Cl)c([N+](=O)[O-])nn1CCCC(=O)Nc1c(C)n(C)n(-c2ccccc2)c1=O,-8,-9,1,-25,18,67*
CN(C)CCNc1nc(-c2ccccc2F)c2sccc2n1,-8,0,1,-30,9,70*
CCCCCCCCCCn1c2c(c(=N)c3c1CCC3)CCC2,-1,18,4,-12,17,35*
Cc1onc(-c2c(Cl)cccc2Cl)c1C(=O)NCCCN1CCOCC1,-6,-10,0,3,17,-4
Nc1c(Cl)ncnc1N/N=C/c1ccncc1,-2,26*,-1,8,-20,-9
O=C(COc1ccc(F)cc1)Nc1nc(-c2cccnc2)cs1,0,-14,7,2,13,-5
C[n+]1c2cc(N)ccc2cc2ccc(N)cc21,205*,25*!,210*,-17,3,14
COC(=O)c1ccc(NC(=O)CCN2C(=O)NC(C)(C)C2=O)cc1,-3,-12,1,10,15,-16
Cc1cccc(C(=O)NC(=S)NNC(=O)Cc2ccccc2)c1,15,16,1,-6,-14,2
CCCCCCC1CC(CCc2nc(=S)[nH][nH]2)C(=O)O1 (stereo unspecified),-7,-6,0,5,4,-2
O=C(COC(=O)Cc1ccc(Br)cc1)Nc1ccc(Cl)cn1,-6,-1,6,4,2,-8
O=C(Cc1nc(-c2ccc([N+](=O)[O-])cc2)cs1)Nc1ccccc1,18*,-7,8,7,19,-4
Cc1nn(C(C)C(=O)NCCN2CCCCCC2)c(=O)c2nn(-c3ccccc3)c(C)c12 (stereo unspecified),-5,-2,0,-21,-7,58*
CC1CCC(C(C)C)C(OCC(O)CN2CCCC(C)C2)C1 (stereo unspecified),-8,-8,1,-13,-9,15
CCCCn1c(N)c(N(CCC(C)C)C(=O)c2c(C)noc2C)c(=O)[nH]c1=O,-2,-2,0,8,6,-7
C#CCN(C[C@H]1[C@H](OC(=O)Nc2c(C)noc2C)[C@H](OC(=O)Nc2c(C)noc2C)C[C@H]2C(=O)N(c3ccccc3)C(=O)[C@@H]12)S(=O)(=O)c1ccc(C)cc1,-4,-3,0,1,3,-5
Cc1noc(C)c1COc1ccc(C(=O)OCC(N)=O)cc1,-4,27*,0,-7,-16,6
SMILES,M1 ag,CHO-K1 Ca antag,CHO-K1 Ca ag,M1 PAM,CHO-K1 Ca PAM,CHRM1 antagonist
COc1cccc(CCN2CCC(CNS(=O)(=O)c3cc(-c4cc(C)no4)ccc3OC)CC2)c1,-3,-14,3,-23,-1,37*
CC(NC(=O)CN1C(=O)NC2(CCc3ccccc32)C1=O)c1ccccc1 (stereo unspecified),-3,-7,0,2,13,-5
CC(C)CN1CC(COCc2ccccc2)Oc2ccccc2S1(=O)=O (stereo unspecified),-5,-10,1,3,14,-7
CCC1(c2ccc(F)cc2)NC(=O)N(CC(=O)Nc2ccccc2C)C1=O (stereo unspecified),12,-12,16*,-3,26,11
NC(=O)c1cc2ccc(O)cc2oc1=Nc1ccccc1,9,24*,2,5,-8,-20
COc1ccc(OC)c(NC(=O)c2cnc3n(c2=O)CCS3)c1,-3,26*,0,3,-15,-4
O=C(CN1C(=O)/C(=C/c2ccco2)SC1=S)NC1CCS(=O)(=O)C1 (stereo unspecified),-2,-5,0,5,-4,-9
C(=C\c1ccccc1)/CN1CCN(C(c2nnnn2-c2ccc3c(c2)OCCO3)C2CC2)CC1 (stereo unspecified),-6,-16,4,-14,7,-4
O=C(OCc1nnc(-c2ccccc2)o1)c1ccc2ccccc2n1,-5,30*,0,-7,-8,16
O=C(CC(=O)N/N=C\c1ccccc1)NCCc1ccccc1,0,1,0,-10,-5,11
OC(CN1CCOCC1)CN(c1ccccc1)c1ccccc1 (stereo unspecified),-8,-6,0,0,1,-1
CCN(CC(=O)NCc1cccs1)C(=O)COc1ccc(C(C)=O)cc1,-1,6,0,-8,-14,16
O=C(Cc1cccc(NC(=O)C2CCCN(C(=O)C3CCCC3)C2)c1)Nc1ccc(C(=O)N2CCOCC2)cc1 (stereo unspecified),-3,-17,1,4,7,-7
COC(=O)C1CCN(S(=O)(=O)c2cn(C)c(=O)n(C)c2=O)CC1,-1,-13,1,3,31,-10
Cc1cc(N2CCOCC2)nc(NCc2ccccc2)n1,-3,4,16*,-23,-9,21
O=C(CN1CCCCC1)Nc1ccccc1,-5,-7,0,5,9,-6
